# Results: the supplement of paper PMC10849652
# About 8,800 targets were measured; listed, in parts, are those with a hit and a random draw of the rest. About 0.5% of all pairs of compound and target were hits. A number with no mark means an inactive call.
# Columns and labels:
# Experiment in all cases: log2 fold change, soluble protein after heating vs DMSO (PISA); higher = thermal stabilisation; K562 lysate, 10 uM; active = over 0.2 and 3.5 SD of the protein, either way, in both replicates (recomputed)
# lapatinib = compound: CS(=O)(=O)CCNCc1ccc(-c2ccc3ncnc(Nc4ccc(OCc5cccc(F)c5)c(Cl)c4)c3c2)o1 [lapatinib]
# Method in brief: (§1)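 The values are log-two fold changes in thermal stability compared with solvent controls and come from duplicates. They were obtained by TMTpro 16plex LC-MS/MS, with channel sums equalised, on the supernatant after 21,000xg for 90 min. That supernatant came from crude K562 extract at 1 mg/mL protein treated with 10 μM compound for 30 min, heated for 3 min across 48°C-58°C, pooled and brought to 0.5% NP-40 at 4°C.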
# pictilisib = compound: CS(=O)(=O)N1CCN(Cc2cc3nc(-c4cccc5[nH]ncc45)nc(N4CCOCC4)c3s2)CC1 [pictilisib]
# Method in brief: as §1
# duvelisib = compound: C[C@H](Nc1ncnc2nc[nH]c12)c1cc2cccc(Cl)c2c(=O)n1-c1ccccc1 [duvelisib]
# Method in brief: as §1
# bafetinib = compound: Cc1ccc(NC(=O)c2ccc(CN3CC[C@H](N(C)C)C3)c(C(F)(F)F)c2)cc1Nc1nccc(-c2cncnc2)n1 [bafetinib]
# Method in brief: as §1
# dasatinib = compound: Cc1nc(Nc2ncc(C(=O)Nc3c(C)cccc3Cl)s2)cc(N2CCN(CCO)CC2)n1 [dasatinib]
# Method in brief: as §1
# [1] = compound: Cn1cc(-c2ccc3c(c2)CCN3C(=O)Cc2cccc(C(F)(F)F)c2)c2c(N)ncnc21
# Method in brief: as §1
# [2] = compound: NC(=O)c1cnc(N[C@@H]2CCCC[C@@H]2N)nc1Nc1cccc(-n2nccn2)c1
# Method in brief: as §1
# [3] = compound: NC1(c2ccc(-c3nc4ccn5c(=O)[nH]nc5c4cc3-c3ccccc3)cc2)CCC1
# Method in brief: as §1
# crizotinib = compound: C[C@@H](Oc1cc(-c2cnn(C3CCNCC3)c2)cnc1N)c1c(Cl)ccc(F)c1Cl [crizotinib]
# Method in brief: as §1
# [4] = compound: C[C@H](C1=CC=C(C=C1)C(=O)NC2=C3C=CNC3=NC=C2)N
# Method in brief: as §1
# gandotinib = compound: Cc1cc(Nc2cc(CN3CCOCC3)c3nc(C)c(Cc4ccc(Cl)cc4F)n3n2)n[nH]1 [gandotinib]
# Method in brief: as §1
# tozasertib = compound: Cc1cc(Nc2cc(N3CCN(C)CC3)nc(Sc3ccc(NC(=O)C4CC4)cc3)n2)n[nH]1 [tozasertib]
# Method in brief: as §1
# doramapimod = compound: Cc1ccc(-n2nc(C(C)(C)C)cc2NC(=O)Nc2ccc(OCCN3CCOCC3)c3ccccc23)cc1 [doramapimod]
# Method in brief: as §1
# [5] = compound: Cc1cccc(CC(=O)N2CCc3c2ccc(-c2cn(C)c4ncnc(N)c24)c3F)n1
# Method in brief: as §1
# nilotinib = compound: Cc1cn(-c2cc(NC(=O)c3ccc(C)c(Nc4nccc(-c5cccnc5)n4)c3)cc(C(F)(F)F)c2)cn1 [nilotinib]
# Method in brief: as §1
# [6] = compound: Cc1nc(Nc2n[nH]c3c2CN(C(=O)N[C@H](CN(C)C)c2ccccc2)C3(C)C)c2sccc2n1
# Method in brief: as §1
# [7] = compound: Cc1ncc(-c2ccnc(Nc3ccc(S(C)(=O)=O)cc3)n2)n1C(C)C
# Method in brief: as §1
# quisinostat = compound: Cn1cc(CNCC2CCN(c3ncc(C(=O)NO)cn3)CC2)c2ccccc21 [quisinostat]
# Method in brief: as §1
# tipifarnib = compound: Cn1cncc1[C@@](N)(c1ccc(Cl)cc1)c1ccc2c(c1)c(-c1cccc(Cl)c1)cc(=O)n2C [tipifarnib]
# Method in brief: as §1
# [8] = compound: NC(=O)Nc1cc(-c2cccc(F)c2)sc1C(=O)N[C@H]1CCCNC1
# Method in brief: as §1
# Chain of UniProt O95271 (O95271 whole entry, looked up): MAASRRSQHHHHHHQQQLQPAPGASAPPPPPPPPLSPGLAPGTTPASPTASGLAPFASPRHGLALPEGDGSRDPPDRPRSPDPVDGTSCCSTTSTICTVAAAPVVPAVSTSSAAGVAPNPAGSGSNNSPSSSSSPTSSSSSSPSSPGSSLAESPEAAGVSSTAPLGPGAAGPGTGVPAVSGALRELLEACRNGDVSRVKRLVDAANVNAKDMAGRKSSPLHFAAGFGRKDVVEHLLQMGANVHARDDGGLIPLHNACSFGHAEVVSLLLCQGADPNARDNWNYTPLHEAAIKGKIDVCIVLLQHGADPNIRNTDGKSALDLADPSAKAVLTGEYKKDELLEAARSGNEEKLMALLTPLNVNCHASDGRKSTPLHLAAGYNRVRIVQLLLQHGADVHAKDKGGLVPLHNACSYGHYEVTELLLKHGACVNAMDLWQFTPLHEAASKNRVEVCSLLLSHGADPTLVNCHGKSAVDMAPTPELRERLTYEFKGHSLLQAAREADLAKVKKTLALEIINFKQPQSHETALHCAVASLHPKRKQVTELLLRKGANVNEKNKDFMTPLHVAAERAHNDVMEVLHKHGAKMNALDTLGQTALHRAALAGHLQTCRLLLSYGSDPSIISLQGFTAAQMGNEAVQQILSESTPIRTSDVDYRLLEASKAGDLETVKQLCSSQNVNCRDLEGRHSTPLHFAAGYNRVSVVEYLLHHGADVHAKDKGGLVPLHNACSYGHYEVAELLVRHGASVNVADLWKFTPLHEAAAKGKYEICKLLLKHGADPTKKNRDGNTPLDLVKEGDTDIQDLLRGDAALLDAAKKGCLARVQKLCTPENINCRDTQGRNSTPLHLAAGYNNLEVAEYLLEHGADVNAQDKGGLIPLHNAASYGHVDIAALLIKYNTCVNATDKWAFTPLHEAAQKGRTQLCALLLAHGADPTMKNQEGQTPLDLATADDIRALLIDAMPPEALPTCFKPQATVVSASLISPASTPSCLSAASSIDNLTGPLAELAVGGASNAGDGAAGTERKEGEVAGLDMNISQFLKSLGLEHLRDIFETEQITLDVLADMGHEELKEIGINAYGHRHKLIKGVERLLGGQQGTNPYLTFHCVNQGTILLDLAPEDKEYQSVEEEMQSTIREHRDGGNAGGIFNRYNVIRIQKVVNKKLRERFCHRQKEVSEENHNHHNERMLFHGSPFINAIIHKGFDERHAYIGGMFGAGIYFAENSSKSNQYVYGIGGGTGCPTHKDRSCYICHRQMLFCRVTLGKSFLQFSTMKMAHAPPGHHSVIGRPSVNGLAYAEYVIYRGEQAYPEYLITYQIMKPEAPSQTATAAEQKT
# Chain of UniProt O43493 (O43493 whole entry, looked up): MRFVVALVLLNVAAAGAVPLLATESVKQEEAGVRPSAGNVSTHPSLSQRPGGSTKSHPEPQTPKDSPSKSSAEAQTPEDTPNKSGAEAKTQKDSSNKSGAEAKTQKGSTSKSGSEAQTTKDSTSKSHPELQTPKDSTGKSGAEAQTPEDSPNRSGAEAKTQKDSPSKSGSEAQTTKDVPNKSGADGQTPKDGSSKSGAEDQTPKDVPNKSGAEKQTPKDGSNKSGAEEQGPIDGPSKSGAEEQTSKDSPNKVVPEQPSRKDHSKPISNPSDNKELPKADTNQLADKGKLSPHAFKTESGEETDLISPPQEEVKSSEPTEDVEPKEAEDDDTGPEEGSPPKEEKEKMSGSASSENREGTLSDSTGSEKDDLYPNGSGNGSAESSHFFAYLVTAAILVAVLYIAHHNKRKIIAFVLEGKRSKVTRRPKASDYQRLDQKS
# Chain of UniProt O43156 (O43156 whole entry, looked up): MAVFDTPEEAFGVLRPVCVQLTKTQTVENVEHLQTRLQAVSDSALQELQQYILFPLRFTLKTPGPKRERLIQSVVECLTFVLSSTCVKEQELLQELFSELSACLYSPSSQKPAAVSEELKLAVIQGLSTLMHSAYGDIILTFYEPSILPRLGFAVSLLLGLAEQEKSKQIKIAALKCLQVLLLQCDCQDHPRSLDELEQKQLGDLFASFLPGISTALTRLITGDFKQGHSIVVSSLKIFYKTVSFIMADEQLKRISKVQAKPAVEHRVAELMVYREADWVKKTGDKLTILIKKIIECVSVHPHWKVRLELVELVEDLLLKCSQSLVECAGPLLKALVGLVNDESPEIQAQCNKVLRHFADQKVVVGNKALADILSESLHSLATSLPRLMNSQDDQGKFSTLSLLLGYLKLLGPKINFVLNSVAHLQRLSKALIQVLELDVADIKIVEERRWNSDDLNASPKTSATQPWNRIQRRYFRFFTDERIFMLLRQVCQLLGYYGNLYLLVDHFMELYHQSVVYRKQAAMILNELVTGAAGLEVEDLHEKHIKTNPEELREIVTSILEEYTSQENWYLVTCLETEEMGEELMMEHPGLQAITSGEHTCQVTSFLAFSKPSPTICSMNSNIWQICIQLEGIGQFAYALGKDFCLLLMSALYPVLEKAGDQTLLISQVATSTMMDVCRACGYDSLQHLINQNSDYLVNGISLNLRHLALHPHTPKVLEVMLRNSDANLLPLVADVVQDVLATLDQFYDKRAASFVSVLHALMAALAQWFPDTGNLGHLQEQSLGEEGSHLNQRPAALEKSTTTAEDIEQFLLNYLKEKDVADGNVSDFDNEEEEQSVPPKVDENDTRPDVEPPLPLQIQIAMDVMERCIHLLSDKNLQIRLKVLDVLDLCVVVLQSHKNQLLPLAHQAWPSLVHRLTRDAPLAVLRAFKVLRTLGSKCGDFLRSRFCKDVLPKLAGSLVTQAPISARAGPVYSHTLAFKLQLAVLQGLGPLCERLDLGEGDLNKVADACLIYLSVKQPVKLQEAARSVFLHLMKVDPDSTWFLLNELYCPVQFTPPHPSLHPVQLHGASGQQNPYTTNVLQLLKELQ
# Chain of UniProt Q14CS0 (Q14CS0 whole entry, looked up): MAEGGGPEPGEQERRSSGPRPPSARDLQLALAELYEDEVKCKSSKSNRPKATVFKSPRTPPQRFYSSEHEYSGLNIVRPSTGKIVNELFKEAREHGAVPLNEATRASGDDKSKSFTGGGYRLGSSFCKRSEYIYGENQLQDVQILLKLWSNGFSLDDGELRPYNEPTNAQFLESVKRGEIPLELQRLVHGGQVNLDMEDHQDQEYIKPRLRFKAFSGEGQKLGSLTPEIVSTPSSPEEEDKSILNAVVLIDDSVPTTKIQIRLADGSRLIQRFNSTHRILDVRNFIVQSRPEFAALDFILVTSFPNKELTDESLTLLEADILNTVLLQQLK
# Chain of UniProt Q04726 (Q04726 whole entry, looked up): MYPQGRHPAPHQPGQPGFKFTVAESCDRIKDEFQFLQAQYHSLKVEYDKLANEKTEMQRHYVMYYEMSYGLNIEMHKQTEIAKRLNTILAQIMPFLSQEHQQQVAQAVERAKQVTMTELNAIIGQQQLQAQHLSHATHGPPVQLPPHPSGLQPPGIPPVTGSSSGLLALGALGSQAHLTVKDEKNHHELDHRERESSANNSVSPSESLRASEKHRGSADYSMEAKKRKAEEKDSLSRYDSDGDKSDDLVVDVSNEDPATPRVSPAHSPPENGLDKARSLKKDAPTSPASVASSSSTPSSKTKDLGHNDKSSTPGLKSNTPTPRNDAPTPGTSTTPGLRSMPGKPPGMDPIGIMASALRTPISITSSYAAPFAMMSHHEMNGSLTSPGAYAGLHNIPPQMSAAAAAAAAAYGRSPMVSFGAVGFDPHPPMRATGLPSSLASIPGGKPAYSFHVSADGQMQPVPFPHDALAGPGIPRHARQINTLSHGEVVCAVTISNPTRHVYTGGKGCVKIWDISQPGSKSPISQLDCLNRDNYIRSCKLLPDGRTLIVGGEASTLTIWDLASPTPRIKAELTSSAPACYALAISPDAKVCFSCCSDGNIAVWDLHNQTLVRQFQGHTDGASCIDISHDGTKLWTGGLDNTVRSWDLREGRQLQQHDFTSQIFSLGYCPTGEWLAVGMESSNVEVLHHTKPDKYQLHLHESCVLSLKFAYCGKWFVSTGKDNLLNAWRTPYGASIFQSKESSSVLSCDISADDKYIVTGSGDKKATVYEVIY
# Chain of UniProt Q53S58 (Q53S58 whole entry, looked up): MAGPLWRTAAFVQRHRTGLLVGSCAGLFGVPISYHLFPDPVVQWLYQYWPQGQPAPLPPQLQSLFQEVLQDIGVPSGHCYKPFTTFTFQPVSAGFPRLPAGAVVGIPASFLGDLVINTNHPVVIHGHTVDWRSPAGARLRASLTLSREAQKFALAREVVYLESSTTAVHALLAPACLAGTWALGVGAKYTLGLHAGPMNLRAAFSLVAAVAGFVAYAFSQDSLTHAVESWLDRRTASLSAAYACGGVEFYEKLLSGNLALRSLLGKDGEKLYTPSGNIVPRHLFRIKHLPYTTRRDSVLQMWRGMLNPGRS
# Chain of UniProt Q9NUY8 (Q9NUY8 whole entry, looked up): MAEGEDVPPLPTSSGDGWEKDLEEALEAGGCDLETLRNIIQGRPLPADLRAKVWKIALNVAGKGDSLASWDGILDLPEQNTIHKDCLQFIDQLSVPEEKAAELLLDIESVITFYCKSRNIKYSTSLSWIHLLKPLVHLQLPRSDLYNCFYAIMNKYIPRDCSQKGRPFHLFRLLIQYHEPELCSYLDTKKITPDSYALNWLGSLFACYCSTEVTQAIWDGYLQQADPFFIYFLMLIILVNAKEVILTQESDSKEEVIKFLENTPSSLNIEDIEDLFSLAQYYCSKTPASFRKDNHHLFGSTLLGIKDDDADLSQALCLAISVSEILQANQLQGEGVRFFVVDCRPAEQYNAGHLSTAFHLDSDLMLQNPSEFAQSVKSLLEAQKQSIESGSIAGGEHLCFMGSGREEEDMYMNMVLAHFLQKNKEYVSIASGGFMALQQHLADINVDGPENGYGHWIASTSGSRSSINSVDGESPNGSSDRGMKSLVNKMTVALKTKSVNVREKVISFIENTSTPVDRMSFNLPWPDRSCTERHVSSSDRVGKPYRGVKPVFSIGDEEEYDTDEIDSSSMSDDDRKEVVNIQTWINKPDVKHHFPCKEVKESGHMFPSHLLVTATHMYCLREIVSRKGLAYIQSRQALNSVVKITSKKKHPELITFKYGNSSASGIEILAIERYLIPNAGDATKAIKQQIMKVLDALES
Target,log2 fold change (lapatinib),log2 fold change (pictilisib),log2 fold change (duvelisib),log2 fold change (bafetinib),log2 fold change (dasatinib),log2 fold change [1],log2 fold change [2],log2 fold change [3],log2 fold change (crizotinib),log2 fold change [4],log2 fold change (gandotinib),log2 fold change (tozasertib),log2 fold change (doramapimod),log2 fold change [5],log2 fold change (nilotinib),log2 fold change [6],log2 fold change [7],log2 fold change (quisinostat),log2 fold change (tipifarnib),log2 fold change [8]
TFPT (UniProt P0C1Z6),-0.004,0.032,-0.005,-0.004,0.009,0.006,0.023,-0.002,–,–,–,–,–,–,–,–,–,–,–,–
TLE3 isoform 4 (UniProt Q04726),-0.01,0.008,-0.015,0.1,-0.002,-0.038,0.001,-0.003,0.003,0.004,0,-0.029,-0.016,-0.048,0.011,0.053,0.001,0.008,-0.003,0.012
TGOLN2 isoform 7 (UniProt O43493),-0.007,0.001,0.021,0.032,0.023,0.033,0.019,0.008,0.045,-0.051,0.034,-0.065,-0.03,0.034,-0.059,-0.004,0.021,-0.029,-0.087,0.014
TENM4 (UniProt Q6N022),-0.169,-0.065,–,-0.148,–,–,-0.081,–,-0.07,0.415,-0.028,–,-0.068,-0.032,–,–,–,-0.13,–,0.033
TNKS (UniProt O95271),-0.085,–,-0.027,–,0.081,-0.051,0.088,0.028,-0.031,-0.302 (active),0.038,0.073,-0.013,0.107,-0.053,-0.016,0.04,-0.021,0.103,0.032
TTC27 (UniProt Q6P3X3),-0.01,0.005,0.04,-0.066,-0.009,0.01,-0.028,-0.023,-0.041,-0.033,-0.129,0.004,0.048,0.04,-0.018,0.027,-0.031,-0.047,-0.03,0.057
TMEM177 (UniProt Q53S58),0.018,0.002,–,-0.059,–,–,0.029,0.067,0.053,-0.005,-0.125,-0.016,-0.056,-0.013,–,–,–,-0.018,–,0.036
TFAP4 (UniProt Q01664),-0.05,0.022,–,-0.214,–,–,-0.218,-0.001,0.009,0.477 (active),0.033,-0.05,0.017,-0.217,0.18,0.155,0,0.006,-0.066,-0.036
TTI1 (UniProt O43156),-0.011,-0.044,-0.005,-0.016,0.005,0.016,0.01,-0.001,-0.11,-0.075,-0.113,0.028,0.045,0.056,-0.007,0.004,0.001,-0.047,-0.015,-0.003
UBXN10 (UniProt Q96LJ8),-0.041,0.006,0.035,-0.081,-0.007,0.008,0.078,0.014,0.02,-0.001,0.06,0.006,-0.003,-0.065,–,–,–,-0.028,–,0.035
TBC1D23 (UniProt Q9NUY8),-0.007,-0.016,-0.012,-0.027,-0.001,-0.021,-0.032,-0.004,-0.031,-0.033,0.03,0.034,0.017,0.048,0.013,-0.018,-0.005,-0.028,0.018,0.01
UBXN2B (UniProt Q14CS0),-0.226,-0.036,0.07,0.003,0.08,-0.099,-0.024,-0.06,–,-0.01,0.213,0.027,–,-0.005,-0.04,-0.068,-0.208,–,0.021,–
